Out of some 310,000 compounds screened, about 1,900 (0.61%) were called active. Roughly 8% stayed inconclusive and do not appear here. Only a selection was taken, and actives are over-represented in it overall. A number with no mark means an inactive call. Calls come from the whole dose curve; tested in A549 cells.
Assay: qHTS for Stage-Specific Inhibitors of Vaccinia Orthopoxvirus: mCherry Reporter Primary qHTS; note: nearly all actives have a fitted effect of over 35% in size
Settings: Vaccinia virus mCherry reporter infection, fluorescence; series mostly up to 36.5 µM; activity change, negative = inhibition: at the top concentration
% is set by controls: 0 for no effect and ±100 for the full control effect; potency is the fitted concentration of half-maximal effect.

Row | SMILES | outcome | activity change, negative = inhibition [%] | Potency
1 | CC(C)C[C@@H](COCc1ccc(Cl)cc1)N1CCN(C(=O)c2ccc(Cl)cc2Cl)CCC1=O | inactive |  | 
2 | O=C(c1cnn2c1NC(=C1CC1)C=C2C(F)F)N1CCc2ccccc2C1 |  | -18.9 | 
3 | CC(=O)N1CCc2c(sc(NC(=O)CCS(=O)(=O)c3ccc(C)cc3)c2C(N)=O)C1 |  | -21.1 | 
4 | C/C(=N\NC(=O)c1ccoc1C)c1ccccc1O |  |  | 1.12 µM (active)
5 | Cc1cc(C)nc(N/N=C/c2c(CO)cnc(C)c2O)n1 |  |  | 12.6 µM (active)
6 | CC(=O)Nc1ccc(C=CC(=O)c2ccc([N+](=O)[O-])cc2)cc1 |  | -0.232 | 
7 | CCN(CC)S(=O)(=O)c1ccc(N2CCN(C)CC2)c(NC(=O)Nc2ccccc2F)c1 | inactive |  | 
8 | CSc1nc(-c2ccccc2)nc(C(Cl)Cl)n1 |  |  | 12.6 µM (active)
9 | CC(C)N1CCc2c(sc(NC(=O)Cc3ccccc3)c2C#N)C1 |  | -27 | 
10 | Cc1ccc2nc(-c3ccccc3)c(CC3CCCCC3)n2c1 | inactive |  | 
11 | CN(C)c1ccc(C=Nc2ccc(/C=C/c3ccnc4ccccc34)cc2)cc1 |  | 25.4 | 
12 | CC1(C(=O)Nc2cccnc2)Cc2c(-c3ccccc3)ccnc2O1 (stereo not drawn) |  | 3.66 | 
13 | COc1ccc(C(C)(C)C)cc1NC(=O)CN(C)C1=NS(=O)(=O)c2ccccc21 | inactive |  | 
14 | CCCCCCN1CCN(C2CN(Cc3cn(CCCCCC)nn3)S(=O)(=O)C2)CC1 (stereo not drawn) |  | -6.2 | 
15 | CCC(C(=O)NC(C)(C)C)n1c(-c2ccccc2)nc2ccccc21 (stereo not drawn) |  | -9.32 | 
16 | COc1cccc(-c2cc(NC(C)=O)c3ncc(-c4cccc(C(C)=O)c4)n3c2)c1 |  | 4.33 | 
17 | CCCNC(=O)C1(C)CCN1C(=O)Cc1ccc(-c2ccccc2)cc1 (stereo not drawn) |  | -12 | 
18 | CC(C)=C(NC(=O)c1ccccc1)C(=O)N/N=C(\C)c1ccccc1O |  | -21.4 | 
19 | COC(=O)Cc1ccc(Oc2ncc(C(F)(F)F)cc2Cl)cc1 | inactive |  | 
20 | c1ccc2sc(NN=C3CCCC3)nc2c1 |  | -13.5 | 
21 | O=C(C(=O)N1CCC(c2ccccc2)CC1)c1ccccc1 | inactive |  | 
22 | O=C(CCCN1C(=O)/C(=C/c2ccco2)SC1=S)Nc1ccccc1 |  | -12.4 | 
23 | CCc1cccc(NC(=O)c2cc(-c3ccccc3)n[nH]2)c1 | inactive |  | 
24 | CN(C)CCNC(=O)c1ccc(-c2cn3c(-c4ccc(Oc5ccccc5)cc4)cnc3cn2)cc1 | inactive |  | 

Row | SMILES | outcome | activity change, negative = inhibition [%] | Potency
25 | O=C(OCC#CCSc1nnc(-c2ccncc2)o1)c1sc2ccccc2c1Cl | inactive |  | 
26 | Cc1[nH]c(=O)c(C(=O)/C=C/c2ccccc2)c2c1CCCC2 |  |  | 3.16 µM (active)
27 | CCNc1nc(NCC)nc(N/N=C/c2ccc(O)c(OC)c2)n1 |  | -15.6 | 
28 | CCCNC(=O)C1(C)CCN(Cc2ccc(Cl)c(Cl)c2)C1 (stereo not drawn) |  | 10.3 | 
29 | CCCCN(C=O)c1c(CC)nc2c(OCCC3CCCCC3)cccn12 |  | -14.4 | 
30 | O=C(Nc1cccc2ccccc12)c1[nH]c(-c2ccccc2)c2c1C(=O)N(C1CC1)C2=O |  | -11.3 | 
31 | CN1CCc2cc3c(cc2[C@H]1[C@@H]1OC(=O)c2c1ccc1c2OCO1)OCO3 |  | -6.18 | 
32 | CC1C(C)N(C(=O)CCl)c2ccccc2N1C(=O)CCl (stereo not drawn) |  |  | 8.91 µM (active)
33 | C(=Nc1ccc(/C=C/c2ccnc3ccccc23)cc1)Nc1ccc(/C=C/c2ccnc3ccccc23)cc1 |  | -8.7 | 
34 | CCOC(=O)c1ccn(S(=O)(=O)c2ccc(C)cc2)c1-c1ccccc1 | inactive |  | 
35 | CCOc1cc(/C=C2\SC(N3CCCC(C)C3)=NC2=O)ccc1O (stereo not drawn) |  |  | 11.2 µM (active)
36 | OC[C@@H]1CN(Cc2ccncc2)C[C@H](n2cnc3c(N4CCN(c5ccccc5)CC4)ncnc32)O1 |  |  | 11.2 µM (active)
37 | C#CCNc1ccc(C(=O)OCC)cc1 |  | -9.77 | 
38 | COC(=O)c1ccc2nc(-c3ccccc3)c(Cc3ccc(OC)cc3C)n2c1 |  | -4.32 | 
39 | C=CC[C@@H](CC(=O)N[C@@H](CO)Cc1ccccc1)C(=O)N[C@H](COC(=O)[C@H](CC=C)CC(=O)OC(C)(C)C)Cc1ccccc1 |  | -14.1 | 
40 | CCOC(=O)c1c(NC(=S)SC)sc(C(=O)N2CCc3ccccc3C2)c1C |  | -10.4 | 
41 | CCc1nc2ccc(C(=O)NC3CCN(Cc4ccccc4)CC3)cn2c1N(CC)CCOC | inactive |  | 
42 | CCCCSc1nc2ccccc2[nH]1 |  | -6.23 | 
43 | Cc1cc(Cl)ccc1-c1nc(NCCN(C)C)nc2ccsc12 |  | 11.6 | 
44 | COC(=O)c1ccc(NCc2cc(O)ccc2O)cc1 |  |  | 10 µM (active)
45 | CCCCC(=O)N(C)c1c(CC)nc2c(OCc3ccc(S(C)(=O)=O)cc3)cccn12 |  | -16 | 
46 | COc1cc2nc(N3CCCN(C)CC3)nc(NC(C)C)c2cc1OC |  | -17.2 | 
47 | CCOC(=O)[C@]12CCCC=C1N(Cc1cccc3ccccc13)C(=O)[C@H](CC(=O)NCC13CC4CC(CC(C4)C1)C3)C2 |  | -0.908 | 
48 | COc1cccc(-c2nc(Nc3ccncc3)c3ccccc3n2)c1 | inactive |  | 
